Test [1] concerns Human papillomavirus type 1a protein E7 (residues 44-93). The experiment in a line: small molecules binding HPV E7 44-93 – biochemical, small-molecule microarray, residues 44-93, 635 nm fluorescence, primary screen (AID 1108).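 Note: E7 fragment applied at 1 µg/mL in TBST for 1 h at 4 C; score combines spot fluorescence with its signal to noise ratio.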 The following applies: fluorescence 635 nm, higher = more signal.
The nature of test [2]: hepatitis C replication reporter changes, two-sided – Huh7 cells, luciferase reporter, HCV replication inhibitor project, primary screen (AID 1109).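 Note: huh7 hepatoma cells harbouring a luciferase neomycin HCV replicon reporter; luciferase luminescence as measure of HCV replicon replication; test concentration not given here.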 The following applies: Huh7 HCV replicon luciferase reporter, 48 h; higher = more signal. Background: Reporter assays use an easily measured gene product as a stand-in for the process of interest.
The target in test [3] is Left-right determination factor 2 (Homo sapiens) (UniProt O00292). The experiment in a line: small molecules binding LEFTY2 protein – biochemical, small-molecule microarray, 635 nm fluorescence scan, primary screen (AID 1110). The following applies: higher = more signal.
Chain of Left-right determination factor 2 (Homo sapiens) (O00292 whole entry, looked up): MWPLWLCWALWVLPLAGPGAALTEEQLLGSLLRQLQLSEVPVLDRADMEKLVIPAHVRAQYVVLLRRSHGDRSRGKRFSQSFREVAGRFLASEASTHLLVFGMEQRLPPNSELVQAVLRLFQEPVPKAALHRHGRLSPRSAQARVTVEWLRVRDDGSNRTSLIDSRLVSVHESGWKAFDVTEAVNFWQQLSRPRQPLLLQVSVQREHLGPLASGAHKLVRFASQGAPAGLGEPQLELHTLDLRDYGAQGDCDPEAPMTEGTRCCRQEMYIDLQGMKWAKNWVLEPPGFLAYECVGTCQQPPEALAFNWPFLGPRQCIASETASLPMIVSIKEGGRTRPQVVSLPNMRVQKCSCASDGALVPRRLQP
Test [4] has as its target Calmodulin-1 (Homo sapiens) (UniProt P0DP23). The experiment in a line: small molecules binding calmodulin-1 with EGTA – biochemical, small-molecule microarray, Cy5-labelled CALM1, profiling panel (AID 1111).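 Note: labelled calmodulin applied in Tris saline Tween buffer holding calcium plus EGTA and DTT.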 Particulars: Cy5-CALM1 binding fluorescence, higher = more signal.
For test [5] the target is unchanged. The experiment in a line: small molecules binding Ca-loaded calmodulin-1 – biochemical, small-molecule microarray, Cy5-labelled CALM1, plus calcium, artefact control for SMM control-protein annotation, profiling panel (AID 1112).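 Note: score merges spot fluorescence with signal to noise from triplicate slides.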 Particulars: Cy5-CALM1 binding fluorescence, higher = more signal.
Test [6] in a line: probe aWnt5a binding to arrayed compounds – biochemical, biotinylated probe, 635/667 nm fluorescence, primary screen (AID 1113).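 Note: score merges 667 nm fluorescence intensity with signal-to-noise per printed feature.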 The following applies: small-molecule microarray, higher = more signal.
Test [7] can be described thus: probe aShh binding to arrayed compounds – biochemical, biotinylated probe, 635/667 nm fluorescence, primary screen (AID 1114).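 Note: probe is biotin-labelled aShh protein from a stem cell growth factor screen; measures binding of labelled protein to compounds printed on the slide; score merges feature fluorescence at 667 nm with signal-to-noise.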 The following applies: small-molecule microarray, higher = more signal.
The nature of test [8]: probe aNog binding to arrayed compounds – biochemical, biotinylated probe, 635/667 nm fluorescence, primary screen (AID 1115).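 Note: probe is biotinylated aNog protein used at 0.15 µg/mL for 1 h at 4 C; z-score combines 667 nm fluorescence of each spot with its signal to noise.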 Particulars: small-molecule microarray, higher = more signal.
In test [9] the target is Torsin-1A-interacting protein 1 (Homo sapiens) (UniProt Q5JTV8). The experiment in a line: compound microarray binding of lysate hLAP1 – cell lysate, small-molecule microarray, COS7 lysate, 635/667 nm fluorescence, primary screen (AID 1116). Particulars: 635 nm fluorescence, higher = more signal.
Chain of Torsin-1A-interacting protein 1 (Homo sapiens) (Q5JTV8 whole entry, looked up): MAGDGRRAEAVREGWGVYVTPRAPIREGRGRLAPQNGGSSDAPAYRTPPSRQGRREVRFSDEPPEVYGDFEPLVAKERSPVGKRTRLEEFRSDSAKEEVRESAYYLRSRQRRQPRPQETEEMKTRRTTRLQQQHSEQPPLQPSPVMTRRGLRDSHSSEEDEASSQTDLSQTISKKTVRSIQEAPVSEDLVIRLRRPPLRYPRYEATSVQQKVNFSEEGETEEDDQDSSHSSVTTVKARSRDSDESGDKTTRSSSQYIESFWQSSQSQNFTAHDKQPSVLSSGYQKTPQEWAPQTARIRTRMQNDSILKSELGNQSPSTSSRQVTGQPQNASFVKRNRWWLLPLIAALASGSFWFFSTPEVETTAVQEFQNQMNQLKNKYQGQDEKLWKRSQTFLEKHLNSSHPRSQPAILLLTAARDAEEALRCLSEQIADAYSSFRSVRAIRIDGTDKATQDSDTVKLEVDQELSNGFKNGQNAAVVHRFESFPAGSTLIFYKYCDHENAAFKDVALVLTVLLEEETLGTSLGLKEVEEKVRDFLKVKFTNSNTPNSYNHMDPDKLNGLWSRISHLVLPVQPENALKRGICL
Test [10] addresses Alpha-bungarotoxin (Bungarus multicinctus) (UniProt P60615). The experiment in a line: compounds binding labelled alpha-BTX control protein – biochemical, small-molecule microarray, Alexa647 label, 635/667 nm fluorescence, artefact control for SMM control protein annotation, profiling panel (AID 1117). Particulars: alpha-BTX-A647 binding fluorescence, higher = more signal.

Chain of Alpha-bungarotoxin (Bungarus multicinctus) (P60615 whole entry, looked up): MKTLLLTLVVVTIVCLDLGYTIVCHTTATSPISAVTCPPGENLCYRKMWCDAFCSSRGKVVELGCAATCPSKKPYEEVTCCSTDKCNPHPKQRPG

Turning to `NCCCC[C@@H]1NC(=O)[C@H]2C[C@@H](C(=O)O)[C@@H](c3cccc(OCCO)c3)N2C1=O`, the composite z-score was 1.4 in [1]; 1.53 in [3]; 0.441 in [4]; -0.197 in test [5]; 0.0017 in test [6]; 0.166 in test [7]. Also, the composite z-score in test [8] was determined as 1.33; in [9], 1.07; in [10] it was 2.12. Further, in test [2], the z-score was -1.56.

On to `COCC(=C=CC[C@@H](O)c1cccc(OCCO)c1)C[C@@H](O)COCc1ccccc1`, for which the composite z-score in [1] is 0.276; in test [3] it was -0.0586; in test [4], 1.8; in test [5] it was 1.35; in [6], 0.284; in test [7] it was 0.0633. Also, the composite z-score in [8] was -0.215; in [9] it was 3.66; in test [10], 0.116. Also, the z-score in test [2] was -0.81.

As to `C=C(C(=O)CC[C@@H](OC(C)=O)c1cccc(OCCO)c1)C(C)C`, the composite z-score in [1] is 0.974; in test [3], -0.865; in test [4], -0.35; in test [5], -0.94; in test [6] it was -0.0276; in [7] it was -0.223. The values for the composite z-score in [8], in test [9] and in test [10] were -0.0863, 0.847 and 0.221, respectively. Further, the z-score in test [2] is -3.23.

With `COCCOC(=O)N1C(=O)[C@@]2(c3cc(C#CC4=CCCCC4)ccc31)[C@H](C(=O)N1CCN(c3ncccn3)CC1)[C@H]1C(=O)O[C@H](c3ccccc3)[C@H](c3ccccc3)N1[C@@H]2c1ccccc1OCCO`, the composite z-score in test [1] is 1.38; in test [3], 0.419; in test [4], 0.936; in test [5], 0.473; in test [6] it was -0.0778; in [7], -0.19. Moreover, the figures for the composite z-score in [8], in test [9] and in [10] were -0.0845, 0.961 and 0.903, respectively. For the same compound, the z-score in test [2] was -1.9.

For `CN1C(=O)C2C=CC(C(O)c3ccc(-c4ccccc4)s3)N(Nc3ccccc3)C2C1=O` (stereo not given), the composite z-score in [1] was 0.965; in test [3], 0.0874; in test [4], 1.41; in test [5] it was 0.186; in [6], -0.0103; in [7] it was 0.296. The composite z-score in test [8] came to 1.49; in [9] it was 1.07; in test [10], 2. The z-score in test [2] was -0.593.

For `O=C1c2ccccc2[C@](Cc2ccccc2I)(C(=O)O)[C@H](c2ccc(CO)cc2)N1Cc1ccccc1`, the composite z-score was 1.17 in [1]; -1.04 in test [3]; 1.34 in [4]; 0.83 in [5]; -0.0846 in test [6]; -0.26 in [7]. Also, the values for the composite z-score in test [8], in [9] and in test [10] were -0.215, 0.712 and 2.38, respectively. For the same compound, the z-score in test [2] is -0.837.

Turning to `COCCOC(=O)N1C(=O)[C@@]2(c3cc(C#CCCO)ccc31)[C@H](c1ccc(O)cc1)N1[C@H](c3ccccc3)[C@H](c3ccccc3)OC(=O)[C@H]1[C@@H]2C(=O)N1CCc2cc(OC)c(OC)cc2C1`, the composite z-score is 1.41 in test [1]; 1.14 in test [3]; 0.422 in [4]; -0.0529 in [5]; 0.129 in test [6]; -0.153 in test [7]. For the same compound, the composite z-score in [8] is 1.32; in [9], 1.13; in test [10] it was 1.11. Further, the z-score in test [2] was -0.561.

`CCC[C@@H]1C=C(C(=O)OCC)[C@H](c2ccccc2)N1S(=O)(=O)c1ccc(C)cc1`: the composite z-score was 1.04 in test [1]; 1.06 in [3]; 1.99 in test [4]; 0.409 in test [5]; 0.145 in test [6]; -0.195 in test [7]. The results for the composite z-score in [8], in test [9] and in [10] were -0.413, 1.69 and 1.26, respectively. Further, the z-score in test [2] is -1.84.

In the case of `CC(C)CNC(=O)[C@@H]1c2ccccc2C(=O)N(CC23CC4CC(CC(C4)C2)C3)[C@H]1c1ccc(CO)cc1`, the composite z-score was 1.34 in test [1]; 0.0408 in [3]; 0.725 in [4]; 0.769 in test [5]; -0.0685 in [6]; 0.14 in test [7]. Moreover, the values for the composite z-score in test [8], in test [9] and in [10] were -0.436, 0.862 and 1.15, respectively. The compound further gave a z-score in test [2] of -1.05.

As for `CO[C@H]1O[C@H](CO)[C@@H](OC(=O)Nc2ccc(C(F)(F)F)cc2)[C@H](OC(=O)Nc2ccccc2-c2ccccc2)[C@H]1OC(=O)Nc1ccccc1-c1ccccc1`, the composite z-score is 1.47 in [1]; 0.24 in test [3]; 1.59 in test [4]; -0.135 in [5]; -0.0445 in test [6]; 0.0121 in test [7]. In addition, the composite z-score was -0.136 in test [8], 0.731 in [9] and 1.36 in [10]. Further, in test [2], the z-score is -3.83.

`C=C(/C(=C/C[C@H](OC(=O)c1ccncc1)c1ccccc1OCCO)c1cc(C(=O)OC)ccc1OC)C(C)C`: the composite z-score in test [1] is 1.03; in test [3], 0.255; in [4], -0.23; in [5], -0.587; in test [6], 0.132; in [7] it was 0.0639. For the same compound, the composite z-score in test [8] was -0.194; in [9], 0.0538; in [10], 1.42. The compound further returned a z-score in [2] of -2.96.

In the case of `COc1ccc(C(O)C2C=CC3C(=O)N(C)C(=O)C3N2Nc2ccc([N+](=O)[O-])cc2[N+](=O)[O-])cc1OCc1ccccc1` (stereo not given), the composite z-score in test [1] is 1.39; in [3], -0.0506; in test [4], 0.211; in [5], -0.0482; in test [6] it was 0.112; in [7] it was 0.28. For the same compound, the results for the composite z-score in [8], in test [9] and in test [10] were 1.38, 0.527 and 1.5, respectively. The compound also displayed a z-score in [2] of 0.714.

Regarding `Cc1ccc(S[C@]2(C(=O)NC3CC3)CC(=O)N(Cc3cc(C(F)(F)F)cc(C(F)(F)F)c3)[C@@H]2c2ccc(CO)cc2I)cc1`, the composite z-score in test [1] was 0.769; in test [3], -0.175; in test [4], 0.102; in [5], -0.213; in [6], 0.472; in [7], -0.19. Further, the composite z-score in test [8] is 1.65; in test [9], 0.0541; in test [10], 0.665. This compound came in with a z-score in test [2] of -1.67.

Take `COc1ccc([Si](C)(C)[C@H]2[C@H](CC(=O)N3Cc4ccccc4C[C@H]3CO)O[C@@]3(C(=O)N(Cc4cccc(N5C(=O)c6cccc7cccc5c67)c4)c4ccccc43)[C@@H]2C)cc1`: the composite z-score in [1] is 1.19; in test [3] it was 0.633; in test [4], -0.144; in test [5], -0.836; in [6], -0.0316; in test [7], -0.0778. The composite z-score turned out to be 1.11 in test [8], 0.302 in test [9] and 2.33 in [10]. This compound also registered a z-score in [2] of -4.08.

`O=C1C2C=CC(C(O)c3cccs3)N(Nc3ccccc3)C2C(=O)N1c1ccccc1` (stereo not given): the composite z-score in test [1] is 0.407; in [3], 0.253; in [4] it was 0.297; in test [5], -0.971; in [6] it was 0.0135; in test [7], 0.0469. For the same compound, the composite z-score in [8] amounted to 0.371; in test [9] it was 0.403; in test [10], 0.38. The same compound displayed a z-score in test [2] of -1.09.

As for `CC(C)C[C@@H]1NC(=O)[C@H]2C[C@@H](C(=O)NCCCCCNC(=O)CS)[C@@H](c3ccc(O)cc3)N2C1=O`, the composite z-score in test [1] is 1.46; in [3], 0.679; in test [4], 1.03; in test [5], -0.568; in [6], 0.23; in test [7], 0.203. Moreover, the composite z-score in test [8] is -0.324; in test [9], 0.602; in [10] it was 1.54. Moreover, the z-score in test [2] was -0.28.

For the compound `C=CCC(OC(C)=O)[C@@H]1[C@@H](N(Cc2cc3ccccc3o2)C(=O)c2ccc(-c3ccccc3)cc2)c2cc(OCCCO)ccc2N1C(=O)c1ccc2ccccc2n1` (stereo not given in full), the composite z-score in test [1] is 0.061; in test [3], 0.163; in [4], -0.12; in test [5] it was 0.898; in test [6], 0.107; in test [7], -0.124. Also, the figures for the composite z-score in test [8], in [9] and in test [10] were -0.961, 0.554 and 0.113, respectively. In [2], this compound had a z-score of 0.104.

In the case of `COc1ccc(C#Cc2ccc3c(c2)[C@]2(C(=O)N3)[C@H](C(=O)Nc3nc4ccccc4s3)[C@H]3C(=O)O[C@H](c4ccccc4)[C@H](c4ccccc4)N3[C@@H]2c2ccc(OCCO)cc2)cc1`, the composite z-score was found to be 0.801 in [1]; 0.651 in [3]; 2.19 in [4]; 0.915 in test [5]; 0.0377 in [6]; 0.337 in test [7]. The figures for the composite z-score in test [8], in test [9] and in test [10] were 0.302, 2.08 and 1.75, respectively. The same compound came in with a z-score in [2] of -2.03.

`CCCCC(=C=CC[C@H](O)c1ccc(OCCO)cc1)C[C@H](O)c1ccccn1`: the composite z-score in test [1] was 1.31; in test [3], 0.295; in [4] it was 0.587; in [5], -0.758; in test [6], -0.0758; in test [7], -0.0011. Also, the composite z-score amounted to 0.253 in test [8], 0.875 in test [9] and 0.634 in test [10]. Besides, the z-score in [2] was -0.028.

Source of the values: PubChem BioAssay.
